Data on 7 compounds can be found in ChEMBL document CHEMBL1961873, “Compounds: GSK PKIS; Assays: Nanosyn kinase panel” (2012).

Assay [1] deals with Glycogen synthase kinase-3 beta (Homo sapiens) (UniProt P49841). The following applies: at 1 µM.
The target in assay [2] is Homeodomain-interacting protein kinase 1 (Homo sapiens) (UniProt Q86Z02). The following applies: at 0.1 µM.
Assay [3] shares this target. The following applies: at 1 µM.
The target in assay [4] is T1, Homeodomain-interacting protein kinase 4 (Homo sapiens) (UniProt Q8NE63).
T1 sequence (whole entry): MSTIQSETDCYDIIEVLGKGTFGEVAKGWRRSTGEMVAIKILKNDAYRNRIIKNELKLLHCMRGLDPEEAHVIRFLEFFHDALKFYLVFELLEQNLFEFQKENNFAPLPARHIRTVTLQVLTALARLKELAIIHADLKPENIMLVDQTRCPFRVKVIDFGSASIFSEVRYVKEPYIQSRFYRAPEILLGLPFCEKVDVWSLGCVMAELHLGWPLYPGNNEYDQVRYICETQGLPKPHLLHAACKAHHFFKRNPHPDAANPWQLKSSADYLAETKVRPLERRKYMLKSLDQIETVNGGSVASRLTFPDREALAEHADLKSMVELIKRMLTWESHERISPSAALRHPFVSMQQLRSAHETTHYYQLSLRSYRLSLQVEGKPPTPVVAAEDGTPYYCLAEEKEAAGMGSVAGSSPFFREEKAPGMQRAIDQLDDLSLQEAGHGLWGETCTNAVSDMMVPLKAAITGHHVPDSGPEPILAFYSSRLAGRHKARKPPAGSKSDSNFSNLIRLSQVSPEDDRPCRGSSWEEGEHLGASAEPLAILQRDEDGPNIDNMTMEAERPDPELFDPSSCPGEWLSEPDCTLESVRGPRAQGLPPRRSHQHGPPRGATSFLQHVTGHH
The following applies: at 0.1 µM.

The target in assay [5] is T1, Homeodomain-interacting protein kinase 4 (Homo sapiens). The note with it: at 1 µM.
The target of assay [6] is Mitogen-activated protein kinase 9 (Homo sapiens) (UniProt P45984). The following applies: at 0.1 µM.
Assay [7] has the same target. The following applies: at 1 µM.
Assay [8] has as its target Mitogen-activated protein kinase 1 (Homo sapiens) (UniProt P28482). The note with it: at 0.1 µM.
Assay [9] has the same target. The following applies: at 1 µM.
For assay [10], the target named is Mitogen-activated protein kinase 3 (Homo sapiens) (UniProt P27361). The note with it: at 0.1 µM.
Assay [11] has the same target. The following applies: at 1 µM.
In assay [12] the target is SRSF protein kinase 3 (Homo sapiens) (UniProt Q9UPE1). The following applies: at 0.1 µM.
The target is the same in assay [13]. The note with it: at 1 µM.
The target in assay [14] is Mitogen-activated protein kinase 14 (Homo sapiens) (UniProt Q16539). The following applies: at 0.1 µM.
The target is the same in assay [15]. The following applies: at 1 µM.
Assay [16] addresses Mitogen-activated protein kinase 11 (Homo sapiens) (UniProt Q15759). The note with it: at 0.1 µM.
The target is the same in assay [17]. The following applies: at 1 µM.
Assay [18] concerns the target T2, Mitogen-activated protein kinase 13 (Homo sapiens) (UniProt O15264).
T2 sequence (whole entry): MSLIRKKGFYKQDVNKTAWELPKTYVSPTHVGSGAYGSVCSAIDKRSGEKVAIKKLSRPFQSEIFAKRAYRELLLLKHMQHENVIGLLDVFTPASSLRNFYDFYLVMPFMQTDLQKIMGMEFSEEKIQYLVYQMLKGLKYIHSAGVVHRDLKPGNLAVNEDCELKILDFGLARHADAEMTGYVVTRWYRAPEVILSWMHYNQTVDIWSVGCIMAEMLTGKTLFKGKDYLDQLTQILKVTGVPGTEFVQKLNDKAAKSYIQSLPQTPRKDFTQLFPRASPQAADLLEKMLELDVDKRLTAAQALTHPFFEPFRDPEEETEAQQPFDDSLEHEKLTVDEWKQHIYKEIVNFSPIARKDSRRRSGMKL
The following applies: at 0.1 µM.

For assay [19], the target named is T2, Mitogen-activated protein kinase 13 (Homo sapiens). The following applies: at 1 µM.
For assay [20], the target named is T3, Mitogen-activated protein kinase 12 (Homo sapiens) (UniProt P53778).
T3 sequence (whole entry): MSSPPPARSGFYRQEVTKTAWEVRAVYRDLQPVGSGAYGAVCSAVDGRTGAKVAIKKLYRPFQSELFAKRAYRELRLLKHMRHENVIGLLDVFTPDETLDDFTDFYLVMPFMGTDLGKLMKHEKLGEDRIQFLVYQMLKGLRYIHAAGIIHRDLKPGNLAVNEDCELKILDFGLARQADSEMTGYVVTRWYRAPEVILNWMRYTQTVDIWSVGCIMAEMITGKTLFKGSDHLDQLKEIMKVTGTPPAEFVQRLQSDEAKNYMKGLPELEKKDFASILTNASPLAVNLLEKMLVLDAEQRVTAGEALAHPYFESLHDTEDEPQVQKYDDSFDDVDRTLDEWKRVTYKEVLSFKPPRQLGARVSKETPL
The note with it: at 0.1 µM.

Sequence of Mitogen-activated protein kinase 11 (Homo sapiens) (Q15759 whole entry): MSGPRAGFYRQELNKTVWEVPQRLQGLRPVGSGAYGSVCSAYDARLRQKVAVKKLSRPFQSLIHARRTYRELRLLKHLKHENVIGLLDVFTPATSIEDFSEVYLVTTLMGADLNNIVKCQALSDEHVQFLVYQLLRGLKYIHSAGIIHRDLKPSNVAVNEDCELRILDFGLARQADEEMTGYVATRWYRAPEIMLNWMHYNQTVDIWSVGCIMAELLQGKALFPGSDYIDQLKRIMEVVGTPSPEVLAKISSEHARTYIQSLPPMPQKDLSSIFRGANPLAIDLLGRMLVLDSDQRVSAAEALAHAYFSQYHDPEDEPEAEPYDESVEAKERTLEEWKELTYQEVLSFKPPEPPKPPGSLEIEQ
Sequence of Glycogen synthase kinase-3 beta (Homo sapiens) (P49841 whole entry, looked up): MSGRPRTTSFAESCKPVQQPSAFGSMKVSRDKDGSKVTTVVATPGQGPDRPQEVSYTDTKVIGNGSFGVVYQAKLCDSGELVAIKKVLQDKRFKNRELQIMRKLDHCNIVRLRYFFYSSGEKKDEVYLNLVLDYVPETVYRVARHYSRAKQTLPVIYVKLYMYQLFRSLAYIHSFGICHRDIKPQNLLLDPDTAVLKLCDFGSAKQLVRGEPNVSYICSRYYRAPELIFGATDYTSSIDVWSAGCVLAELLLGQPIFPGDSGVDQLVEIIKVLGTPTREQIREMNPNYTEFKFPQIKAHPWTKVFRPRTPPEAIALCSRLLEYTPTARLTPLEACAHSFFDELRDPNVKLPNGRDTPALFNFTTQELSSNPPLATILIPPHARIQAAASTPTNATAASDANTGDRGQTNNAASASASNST
Sequence of Mitogen-activated protein kinase 9 (Homo sapiens) (P45984 whole entry, looked up): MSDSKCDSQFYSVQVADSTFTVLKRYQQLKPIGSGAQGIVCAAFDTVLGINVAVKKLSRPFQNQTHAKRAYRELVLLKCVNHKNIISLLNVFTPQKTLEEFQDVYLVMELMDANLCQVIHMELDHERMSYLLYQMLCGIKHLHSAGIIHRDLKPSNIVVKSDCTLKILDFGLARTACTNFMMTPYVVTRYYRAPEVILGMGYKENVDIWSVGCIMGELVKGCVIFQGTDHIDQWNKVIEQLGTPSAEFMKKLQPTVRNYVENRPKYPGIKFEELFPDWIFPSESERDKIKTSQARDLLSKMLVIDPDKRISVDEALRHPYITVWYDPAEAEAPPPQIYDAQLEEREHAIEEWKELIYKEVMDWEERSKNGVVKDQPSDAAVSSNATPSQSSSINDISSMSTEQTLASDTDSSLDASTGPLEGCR
Sequence of Homeodomain-interacting protein kinase 1 (Homo sapiens) (Q86Z02 whole entry, looked up): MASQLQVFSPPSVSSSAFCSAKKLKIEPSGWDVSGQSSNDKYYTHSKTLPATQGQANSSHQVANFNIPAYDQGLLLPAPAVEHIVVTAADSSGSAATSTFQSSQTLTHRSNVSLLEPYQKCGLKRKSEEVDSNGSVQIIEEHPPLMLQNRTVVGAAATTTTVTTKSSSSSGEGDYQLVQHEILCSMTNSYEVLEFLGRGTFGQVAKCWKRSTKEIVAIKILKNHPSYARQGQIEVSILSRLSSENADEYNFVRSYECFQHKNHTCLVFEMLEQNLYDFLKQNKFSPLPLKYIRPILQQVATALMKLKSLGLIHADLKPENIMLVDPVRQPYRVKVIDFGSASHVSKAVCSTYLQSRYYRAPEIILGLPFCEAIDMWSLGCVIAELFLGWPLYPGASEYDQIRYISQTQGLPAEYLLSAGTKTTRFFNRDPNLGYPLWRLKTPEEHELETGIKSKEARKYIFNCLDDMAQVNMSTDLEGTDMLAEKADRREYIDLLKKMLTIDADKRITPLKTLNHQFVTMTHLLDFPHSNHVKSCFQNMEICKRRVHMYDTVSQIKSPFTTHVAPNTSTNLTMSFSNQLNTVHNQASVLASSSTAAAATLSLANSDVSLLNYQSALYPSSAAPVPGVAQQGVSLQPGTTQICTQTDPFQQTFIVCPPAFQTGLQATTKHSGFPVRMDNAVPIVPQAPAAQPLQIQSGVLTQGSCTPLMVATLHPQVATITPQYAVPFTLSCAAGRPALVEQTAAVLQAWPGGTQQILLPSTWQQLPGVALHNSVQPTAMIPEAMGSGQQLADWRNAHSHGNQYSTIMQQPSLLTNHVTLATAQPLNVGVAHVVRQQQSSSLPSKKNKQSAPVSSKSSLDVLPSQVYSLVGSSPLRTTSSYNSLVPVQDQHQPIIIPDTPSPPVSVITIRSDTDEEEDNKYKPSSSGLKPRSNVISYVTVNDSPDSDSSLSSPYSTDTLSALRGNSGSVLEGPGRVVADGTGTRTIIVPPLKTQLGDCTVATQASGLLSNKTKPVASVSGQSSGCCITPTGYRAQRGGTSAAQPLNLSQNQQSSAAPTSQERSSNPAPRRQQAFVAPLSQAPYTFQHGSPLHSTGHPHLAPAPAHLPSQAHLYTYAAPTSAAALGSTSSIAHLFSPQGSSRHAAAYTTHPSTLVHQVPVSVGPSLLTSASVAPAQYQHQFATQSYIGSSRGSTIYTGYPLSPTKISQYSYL
Sequence of Mitogen-activated protein kinase 1 (Homo sapiens) (P28482 whole entry): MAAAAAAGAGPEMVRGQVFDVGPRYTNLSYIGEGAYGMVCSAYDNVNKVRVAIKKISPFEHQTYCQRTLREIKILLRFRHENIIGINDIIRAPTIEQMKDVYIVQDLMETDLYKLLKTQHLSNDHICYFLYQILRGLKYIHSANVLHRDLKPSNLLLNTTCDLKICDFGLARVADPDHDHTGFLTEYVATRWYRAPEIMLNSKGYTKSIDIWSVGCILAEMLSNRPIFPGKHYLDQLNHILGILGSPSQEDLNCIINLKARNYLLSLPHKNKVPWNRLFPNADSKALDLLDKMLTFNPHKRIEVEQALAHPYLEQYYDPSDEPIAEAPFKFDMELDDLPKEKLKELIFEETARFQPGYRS
Sequence of Mitogen-activated protein kinase 14 (Homo sapiens) (Q16539 whole entry): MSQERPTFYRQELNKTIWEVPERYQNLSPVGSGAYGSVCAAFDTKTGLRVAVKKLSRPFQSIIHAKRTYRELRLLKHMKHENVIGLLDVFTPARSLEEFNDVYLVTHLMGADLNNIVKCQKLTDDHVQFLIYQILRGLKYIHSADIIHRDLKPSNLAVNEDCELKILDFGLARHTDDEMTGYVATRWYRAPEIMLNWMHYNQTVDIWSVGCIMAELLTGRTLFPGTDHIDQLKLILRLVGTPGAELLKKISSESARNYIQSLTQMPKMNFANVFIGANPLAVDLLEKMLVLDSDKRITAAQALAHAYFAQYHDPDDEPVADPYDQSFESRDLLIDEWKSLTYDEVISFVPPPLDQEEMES
Sequence of SRSF protein kinase 3 (Homo sapiens) (Q9UPE1 whole entry): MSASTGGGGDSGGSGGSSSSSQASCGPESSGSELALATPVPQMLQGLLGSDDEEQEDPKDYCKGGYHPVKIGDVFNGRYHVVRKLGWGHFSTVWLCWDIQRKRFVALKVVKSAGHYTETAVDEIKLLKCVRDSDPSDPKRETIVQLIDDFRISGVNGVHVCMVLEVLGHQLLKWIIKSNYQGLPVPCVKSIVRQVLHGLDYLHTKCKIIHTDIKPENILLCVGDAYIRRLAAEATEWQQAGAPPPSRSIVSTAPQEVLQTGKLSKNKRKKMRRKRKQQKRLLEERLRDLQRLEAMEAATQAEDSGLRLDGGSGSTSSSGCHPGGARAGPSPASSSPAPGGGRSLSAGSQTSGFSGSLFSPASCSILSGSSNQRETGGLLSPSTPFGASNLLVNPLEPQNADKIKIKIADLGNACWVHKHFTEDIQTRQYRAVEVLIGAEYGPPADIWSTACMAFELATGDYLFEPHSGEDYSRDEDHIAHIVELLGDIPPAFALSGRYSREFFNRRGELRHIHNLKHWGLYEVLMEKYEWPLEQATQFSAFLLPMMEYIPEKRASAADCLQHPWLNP
Sequence of Mitogen-activated protein kinase 3 (Homo sapiens) (P27361 whole entry): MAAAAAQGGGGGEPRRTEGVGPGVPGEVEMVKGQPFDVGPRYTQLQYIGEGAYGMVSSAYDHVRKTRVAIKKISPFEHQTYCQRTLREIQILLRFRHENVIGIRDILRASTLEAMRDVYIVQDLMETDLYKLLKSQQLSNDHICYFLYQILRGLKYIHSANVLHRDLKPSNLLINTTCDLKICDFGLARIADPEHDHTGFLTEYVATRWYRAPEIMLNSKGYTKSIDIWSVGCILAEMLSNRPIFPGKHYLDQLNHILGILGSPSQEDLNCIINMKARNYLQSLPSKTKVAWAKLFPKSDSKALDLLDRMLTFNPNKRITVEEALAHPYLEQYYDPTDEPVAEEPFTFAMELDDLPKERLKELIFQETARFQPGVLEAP

For orientation: inhibition means the change of the read-out against control, counted positive when it falls. For `COc1ccc2cc(-c3c(-c4ccncc4)nc(-c4ccc(S(C)(=O)=O)cc4C)n3C)ccc2c1`, the inhibition in assay [1] is 6.76%; in assay [2] it was 0.5%; in [3], -0.46%; in assay [4] it was -0.03%; in [5], 1.88%; in assay [6] it was 4.44%. In addition, the inhibition is 10.1% in assay [7]; 5.2% in [8]; 5.44% in assay [9]; 3.83% in assay [10]; 2.57% in [11]; -1.96% in assay [12]. Also, the inhibition in assay [13] is -4.7%; in assay [14], 14.2%; in [15] it was 17.3%; in assay [16], 2.54%; in [17], 11%; in assay [18] it was 2.15%. Further, the results for the inhibition in assay [19] and in assay [20] were 5.04% and 3.44%, respectively.
For `COc1ccc2ncn(-c3cc(O[C@H](C)c4ccccc4Cl)c(C(N)=O)s3)c2c1`, the inhibition in assay [1] was -0.28%; in assay [2], -4.71%; in assay [3], -1.67%; in [4], 0.62%; in assay [5], 5.59%; in assay [6] it was 2.17%. The inhibition in assay [7] was -0.22%; in [8], 5.14%; in assay [9], 4.54%; in assay [10], 4.56%; in [11], 3.04%; in [12] it was -3.56%. Further, the inhibition in assay [13] was -0.27%; in [14], 6.99%; in assay [15] it was 6.3%; in assay [16], 2.23%; in assay [17], 4.3%; in assay [18], 5.14%. The inhibition is 4.31% in [19] and 3.31% in assay [20].
As for `COc1cc2ncn(-c3cc(OCc4ccccc4C(F)(F)F)c(C(C)=O)s3)c2cc1OC`, the inhibition is 2.85% in assay [1]; -0.68% in assay [2]; 4.77% in assay [3]; 3.23% in assay [4]; 7.24% in [5]; 0.67% in assay [6]. Also, the inhibition is 0.69% in [7]; 5.64% in [8]; 5.81% in assay [9]; 3.61% in assay [10]; 3.87% in assay [11]; -2.61% in assay [12]. Besides, the inhibition amounted to 1.07% in assay [13]; 4.86% in [14]; 3.85% in assay [15]; 5.8% in assay [16]; 4.79% in [17]; 2.82% in assay [18]. The figures for the inhibition in assay [19] and in assay [20] were 2.04% and 2.87%, respectively.
For `Clc1ccc(CNc2nccc(-c3cnn4ncccc34)n2)cc1`, the inhibition came to 11.6% in assay [1]; 14.8% in [2]; 57.9% in [3]; 11.9% in assay [4]; 49% in assay [5]; 3.52% in [6]. Also, the inhibition in [7] was 5.1%; in assay [8] it was 4.19%; in assay [9], 3.23%; in assay [10] it was 3.04%; in [11] it was 1.44%; in [12] it was -0.1%. The inhibition is -3.75% in assay [13]; 2.58% in assay [14]; 7.97% in [15]; 1.06% in assay [16]; 6.53% in assay [17]; -0.19% in assay [18]. The inhibition worked out at 2.4% in [19] and 0.66% in [20].
On to `NC(=O)c1cc(-c2ccc(F)cc2)cc(-c2ccncc2)c1N`, for which the inhibition was 1.12% in assay [1]; 1.44% in [2]; 0.21% in assay [3]; -0.23% in [4]; 2.98% in assay [5]; 3.69% in assay [6]. For the same compound, the inhibition in assay [7] was 2.06%; in [8], 4.92%; in assay [9], 5.18%; in assay [10], 3.25%; in assay [11] it was 3.05%; in assay [12], -2.8%. Also, the inhibition in [13] is -1.27%; in assay [14] it was 6.13%; in assay [15], 8.6%; in assay [16], 2.26%; in [17], 5.45%; in assay [18], 2.57%. Besides, the figures for the inhibition in assay [19] and in assay [20] were 3.93% and 4.51%, respectively.
`COc1cc(C)c(N(C)C(=O)CN(C)C)cc1Nc1nc(Nc2cccc(F)c2C(N)=O)c2cc[nH]c2n1`: the inhibition in assay [1] is -3.33%; in assay [2], -4.07%; in assay [3], 2.02%; in [4] it was 0.06%; in [5], 4.88%; in assay [6], 1.42%. The inhibition in assay [7] amounted to 2.97%; in assay [8], 0.6%; in assay [9], 3.4%; in [10], 2.26%; in assay [11], 2.25%; in assay [12], 1.68%. In addition, the inhibition in assay [13] was 1.28%; in assay [14], -0.82%; in assay [15] it was 3.91%; in assay [16] it was 2.56%; in [17] it was 0.98%; in assay [18], 1%. The inhibition in assay [19] was 1.9%; in assay [20], 0.25%.
With `CCS(=O)(=O)c1ccc(OC)c(Nc2ncc(-c3cccc(-c4ccccc4F)c3)o2)c1`, the inhibition is 7.6% in [1]; 1.49% in assay [2]; 6.56% in assay [3]; 3.89% in [4]; 17.3% in [5]; 0.09% in [6]. For the same compound, the inhibition was 6.86% in assay [7]; -1.77% in assay [8]; -3.35% in assay [9]; -2.17% in assay [10]; 0.15% in [11]; 0.74% in assay [12]. For the same compound, the inhibition amounted to 1.45% in [13]; 5.17% in assay [14]; 8.57% in assay [15]; 0.03% in [16]; 4.77% in assay [17]; 3.85% in assay [18]. Also, the inhibition in assay [19] was -0.94%; in [20] it was -2.59%.
